# Screening data as filed in PubChem.
# NIH3T3 tox = Cytotoxic Profiling in NIH 3T3 Cell Line of Diverse Libraries Using Quantitative High-Throughput Screening; NIH 3T3 viability, CellTiter-Glo ATP luminescence, 48-72 h; Potency, µM (doses to about 96.7 µM), without a hit: at the top dose activity change, negative = cytotoxicity, usual class: inhibitors; 4.3% of 94,000 active; AID 1345082, 2018; further: on the % scale 0 is the no-effect control and ±100 the full control effect; nearly all actives have a fitted effect of over 55% in size
#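 Luminescent ATP readout (CellTiter-Glo, 10 min RT) after 48 or 72 hr compound exposure of NIH 3T3 cells seeded at 400 cells/well in 1536-well format; quantitative HTS.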
# HEK293 tox = Cytotoxic Profiling in HEK 293 Cell Line of Diverse Libraries Using Quantitative High-Throughput Screening; HEK 293 viability, ATP luminescence (CellTiter-Glo), 48-72 h; Potency, µM (titrated, usually from 115 µM), for the others: at the top dose activity change, negative = cytotoxicity, actives largely listed as inhibitors; 6.6% of 94,000 active; AID 1345083, 2018; further: on the % scale 0 is the no-effect control and ±100 the full control effect; nearly all actives have a fitted effect of over 60% in size
#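 HEK 293 seeded at 250 cells/well receive compound via pintool. After 48 or 72 hr at 37 degree Celsius, 5% CO2 and 95% humidity, CellTiter-Glo is dispensed and luminescence read following 10 min at room temperature.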
# NPR1 antag = Natriuretic polypeptide receptor (hNpr1) antagonism - Primary qHTS; Atrial natriuretic peptide receptor 1 (Homo sapiens), P16066; AID 1347048, 2019; HEK293 hNpr1 GloSensor cGMP, ANP-stimulated luminescence; Potency, µM (series often up to 46.3 µM), for inactives: at the top dose activity change, negative = inhibition, most hits filed as inhibitors; 1.6% of 76,000 active; calls by dose curve; further: on the % scale 0 is the no-effect control and ±100 the full control effect; nearly all actives have a fitted effect of over 60% in size
#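 HEK293 cells stably expressing human Npr1 and cGMP GloSensor pGS-40F, loaded 2 h with 2% GloSensor reagent, given compound 30 min at room temperature. Luminescence read before and 20 min after 0.1 nM hNppA.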
# FLuc inh = Firefly luciferase inhibition profiling of diverse chemical library using quantitative high-throughput screening | purified P. pyralis luciferase, luminescence, biochemical | Luciferin 4-monooxygenase (Photinus pyralis), P08659 | 2.5% of 76,000 active | AID 1347043, 2019 | Potency, µM (doses to about 115 µM), most hits filed as inhibitors; further: on the % scale 0 is the no-effect control and ±100 the full control effect; nearly all actives have a fitted effect of over 65% in size
# Target sequence (P08659 whole entry, looked up): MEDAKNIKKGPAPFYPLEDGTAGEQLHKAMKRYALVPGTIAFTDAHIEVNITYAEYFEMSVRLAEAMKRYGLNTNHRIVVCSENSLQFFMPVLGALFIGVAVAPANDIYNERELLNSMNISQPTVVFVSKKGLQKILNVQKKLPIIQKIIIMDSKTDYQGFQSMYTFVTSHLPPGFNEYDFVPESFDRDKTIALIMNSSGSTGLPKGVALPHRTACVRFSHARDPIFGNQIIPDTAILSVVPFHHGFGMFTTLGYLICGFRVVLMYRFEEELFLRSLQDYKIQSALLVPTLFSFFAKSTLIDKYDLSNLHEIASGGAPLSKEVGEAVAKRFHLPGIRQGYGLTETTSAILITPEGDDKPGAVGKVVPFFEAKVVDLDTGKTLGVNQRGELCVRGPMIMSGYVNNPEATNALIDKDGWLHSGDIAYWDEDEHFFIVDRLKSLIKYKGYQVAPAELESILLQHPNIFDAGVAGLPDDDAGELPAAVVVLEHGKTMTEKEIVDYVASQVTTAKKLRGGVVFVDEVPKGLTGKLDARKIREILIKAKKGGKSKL
#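 Biochemical qHTS: compound (6-point titration) added to 10uM D-luciferin plus 10uM ATP in Tris acetate pH 7.5 buffer with Mg, Tween-20 and BSA, then purified enzyme at 10nM; light output imaged.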
# Npr1 antag conf = Natriuretic polypeptide receptor (hNpr1) antagonism - Confirmation; HEK293 hNpr1 cGMP GloSensor luminescence, ANP-stimulated; Potency, µM (titrated, usually from 57.6 µM), without a hit: at the top dose activity change, negative = inhibition, actives largely listed as inhibitors; 76% of 1,400 active; AID 1347044, 2019; shares compounds with NPR1 antag; calls by dose curve; further: nearly all actives have a fitted effect of over 70% in size
# NPR2 antag = Natriuretic polypeptide receptor (hNpr2) antagonism - Subtype selectivity assay; 67% of 1,400 active; shares compounds with NPR1 antag; Potency, µM (doses to about 57.6 µM), inactives show top-dose activity change, negative = inhibition, usual class: inhibitors; HEK293 hNpr2 GloSensor cGMP luminescence, CNP-stimulated; calls by dose curve; further: nearly all actives have a fitted effect of over 70% in size
# FLuc counter = Natriuretic polypeptide receptor (hNpr1) antagonism - Confirmation firefly luciferase (FLuc) inhibition counterscreen. shares compounds with NPR1 antag. purified FLuc enzyme, luminescence, Km substrate. Potency, µM (highest dose often 57.6 µM), inactives show at the top dose activity change, negative = inhibition, hits mostly inhibitors. 0.7% of 1,400 active. AID 1347047, 2019; further: 0% is about no effect
# GloSensor cGMP = Natriuretic polypeptide receptor (hNpr1) antagonism - Counterscreen GloSensor control cell line; shares compounds with NPR1 antag; Potency, µM (series often up to 57.6 µM), for inactives: top-dose activity change, negative = inhibition, most hits filed as inhibitors; AID 1347051, 2019; 69% of 1,400 active; HEK293 GloSensor cGMP, SNP-stimulated, luminescence; calls by dose curve; further: on the % scale 0 is the no-effect control and ±100 the full control effect; nearly all actives have a fitted effect of over 70% in size
# * marks the source's active call; other numbers are inactive results; i = inactive; ? = inconclusive; / = no result given; [ ] = another dose, or the depositor's remark. Rows were chosen to be rich in hits. Some 11% of all compounds tested hit in one or more screens of this group. Unless noted, the call rests on the fitted dose curve; in most records, active means well fitted curve in the direction sought with a large enough effect; inconclusive means small, poorly fitted or top-dose-only effect, or another doubt; inactive means no such curve, though single readings can be large; an effect the other way counts as inactive or inconclusive. Potency means the concentration at half of the fitted maximal effect.
SMILES,NIH3T3 tox,HEK293 tox,NPR1 antag,FLuc inh,Npr1 antag conf,NPR2 antag,FLuc counter,GloSensor cGMP
O=C1COc2ccc(-c3ccoc3)nc2CN1Cc1ccc(C(F)(F)F)cc1,79.4µM*,?,35.5µM*,i,35.3µM*,35.3µM*,-0.9%[86.2 µM],35.3µM*
O=C1N(C2CCN(Cc3ccc(C(F)(F)F)cc3)CC2)Cc2cccn21,-28.8%,?,/,/,15.3µM*,17.2µM*,-2.5%,12.2µM*
COc1cccc(N2C(=O)NC(=NC3CCCCC3)C23CCCN(Cc2cccnc2)C3)c1 (centres undefined),?,-16.9%,/,/,/,/,/,/
COC(=O)CNC(=O)c1nc(-c2ccc(Cl)cc2)c2ccccn12,?,-18.5%[172 µM],16.9%[70.6 µM],?,/,/,/,/
CCc1noc(CC2CCOC3(CCN(S(=O)(=O)c4ccccc4Cl)CC3)C2)n1 (centres undefined),-23.3%,?,?,i,21.7µM*,21.7µM*,-0.5%,17.2µM*
CC(C)c1noc(-c2cn(C3CCN(C(=O)c4ccc(OC(F)(F)F)cc4)C3)nn2)n1 (centres undefined),?,?,14.1µM*,i,13.7µM*,19.3µM*,2.1%,15.3µM*
CCCCCCN(CCC(=O)NCCc1ccccc1)C(=O)c1cc(C)oc1C,?,8.91µM*,15.8µM*,i,?,?,-21.1%,?
CC1=C[C@@H](CNC(=O)C2CC2)[C@H](C(C)C)C[C@H]1Cc1nc2ccccc2n1C,100µM*,44.7µM*,25.1µM*,i,31.4µM*,35.3µM*,2.9%[86.2 µM],25µM*
Cc1nn(-c2ccc(C(F)(F)F)cc2)c(C)c1[C@@H]1C=C[C@@H](NC(=O)COc2ccccc2)C1,?,?,-24.2%,i,/,/,/,/
O=C(NC1CCCCCC1)c1csc(N2CCN(c3ccccc3)CC2)n1,?,?,?,i,24.3µM*,?,-14.7%,?
Cc1ccc(Cl)cc1N1CCN(c2cc(C3CC(O)C3)ncn2)CC1 (centres undefined),?,28.2µM*,8.91µM*,i,19.3µM*,19.3µM*,-2.1%,13.7µM*
CC(=O)NC1(C)CCCN(Cc2ccc(Oc3ccccc3)cc2)C1 (centres undefined),?,?,1.4%[70.6 µM],?,/,/,/,/
COc1ccc(-c2nc(CC3CCN(C(=O)c4n[nH]c(=O)c5ccccc45)C3)no2)cc1 (centres undefined),?,31.6µM*,10µM*,i,12.2µM*,10.9µM*,-0.1%,8.62µM*
O=C(Cc1ccc(F)cc1)N1CCC(c2nn(Cc3ccccc3)c(=O)[nH]2)CC1,3.4%,-1.4%,0.0%,i,/,/,/,/
Cc1cc(C(=O)NCC23CCC=C2N(C)C(=O)CC3)n(C)n1 (centres undefined),-17.6%,i,/,/,/,/,/,/
Cc1cc(=O)n(CC(=O)Nc2ccc(C)c(C)c2)c(N2CCc3ccccc3C2)n1,-1.8%,?,-12.9%,i,/,/,/,/
O=C(NC1CCCCC1)N1CCC(c2noc(-c3ccccc3)n2)C1 (centres undefined),?,?,17.8µM*,i,27.3µM*,?,0.3%,27.3µM*
COc1cccc(-c2cc(C(=O)Nc3ccc(F)cc3)c3cnn(C)c3n2)c1,-13.5%,?,/,/,/,/,/,/
COc1nccnc1NC1CCN(C(=O)Cc2c(C)noc2C)CC1,-4.4%,1.2%,0.8%,i,/,/,/,/
Cc1ccsc1C(=O)N1CCCC2(CC1)CN(C)C(=O)O2 (centres undefined),-3.6%,-4.8%,/,/,/,/,/,/
Cc1cccc(C(=O)N2CCC3(CC2)c2nc[nH]c2CCN3CC(C)C)n1,-6.6%,-30.3%,0.6%,i,/,/,/,/
O=C(CCC1CCCN(S(=O)(=O)c2cccc(F)c2)C1)NC1CCCCC1 (centres undefined),?,?,15.8µM*,i,27.3µM*,24.3µM*,0.0%,24.3µM*
Cn1cc(-c2ccc(O)c(F)c2)c2nc(COc3ccc(Cl)cc3)cn2c1=O,31.6µM*,31.6µM*,14.1µM*,i,31.4µM*,31.4µM*,?,28µM*
CNC(=O)N1CCCC(c2nc(CCOCC3CCCC3)no2)C1 (centres undefined),-28.9%,?,?,i,?,?,-0.7%,?
CN1CC(=O)N(c2ccc(Cl)cc2)Cc2c(NC3CCCCC3)ncnc21,?,?,6.2%,i,/,/,/,/
SMILES,NIH3T3 tox,HEK293 tox,NPR1 antag,FLuc inh,Npr1 antag conf,NPR2 antag,FLuc counter,GloSensor cGMP
Cc1ccc(OCC(=O)N2CCC(Cc3nc(-c4ccccc4)no3)CC2)cc1,?,39.8µM*,12.6µM*,i,15.3µM*,15.3µM*,26.1%,12.2µM*
CCN(CC)Cc1nc(C2(O)CCN(C3CCN(C(C)=O)CC3)CC2)cs1,-19.2%[174 µM],-0.3%[172 µM],8.3%[70.6 µM],i,/,/,/,/
CCC(C)NC(=O)N1CC(Oc2ccc(-c3nc(-c4ccccc4)no3)cc2)C1 (centres undefined),?,-46.6%,1.26µM*,i,1.93µM*,3.06µM*,-15.0%,2.17µM*
COCC(=O)N1CCN(C(=O)c2nc3cccnc3n(CCc3ccccc3)c2=O)CC1,-6.5%,1.3%,/,/,/,/,/,/
Cc1ccccc1-c1cnc2[nH]cc(CC(=O)NCc3ccccc3)c2c1,-21.0%[138 µM],?,12.6µM*,i,25µM*,25µM*,-0.2%[86.2 µM],14µM*
COC(=O)N1CCCCC(NC(=O)CCCc2nc(-c3ccccc3C)no2)C1 (centres undefined),?,35.5µM*,12.6µM*,i,17.2µM*,19.3µM*,-0.6%,19.3µM*
